This is a sample that favours compounds with a hit; in the whole collection about 0.4% have one here.
EPAC1 agonist: agonists of human EPAC1; O95398; EPAC1 agonist qHTS, biochemical assay; response scale: 100% = response to 6.5 mM cAMP; Potency, µM (highest dose often 154 µM), for the others: at the top dose activation, actives largely listed as activators; 360,000 tested, 0.073% active; AID 720707; note: potency is the fitted concentration of half-maximal effect; nearly all actives have a fitted effect of over 60% in size
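Nucleotide exchange by EPAC1 (100 nM) on Rap1B–BODIPY-GDP (250 nM) in the presence of 50 uM GDP is tracked fluorescently at 480/540 nm over 30 min. Signals are normalized to a 6.5 mM cAMP control.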
TRPML1 ag: agonists of human TRPML1 channel. Q9GZU1. TRPML1-expressing cells, Ca2+ dye fluorescence, FDSS. activation, % (test concentration not listed). 410,000 tested, 0.12% active. AID 624414; in the data active = activation above about 50%; inconclusive = mostly about 30% to 49%; note: 0% is about no effect
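Cells: TRPML1-DL, 1X Tet inducer, ~16 h at 37 degrees C/5% CO2. Dye: ABD Ca8 no-wash + quencher, 45-90 min RT. Read: 10 s baseline, compound add, 110 s agonist phase; 54-4 EC80 (4uM final), 110 s antagonist phase.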
EPAC1 antagonist: EPAC1 (human) antagonism | O95398 | EPAC1 GEF assay, Rap1b-BODIPY-GDP exchange fluorescence | Potency, µM (highest dose often 115 µM), for inactives: top-dose activity change, negative = inhibition, most hits filed as inhibitors | 360,000 tested, 0.14% active | AID 720709;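 note: potency is the fitted concentration of half-maximal effect; plate controls were vehicle for no effect and positive control for full effect; nearly all actives have a fitted effect of over 50% in size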
EPAC2 agonist: agonists of human EPAC2 (RAPGEF4); 360,000 tested, 0.079% active; Potency, µM (top dose mostly 154 µM), inactives show top-dose activation, most hits filed as activators; EPAC2 activation, biochemical qHTS; response scale: 100% = 6.5 mM cAMP response; note: potency is the fitted concentration of half-maximal effect; nearly all actives have a fitted effect of over 50% in size
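Exchange assay: 100 nM EPAC2 with 250 nM Rap1B-BODIPY-GDP and 50 uM GDP. Fluorescence (ex 480/em 540 nm) read every 5 min for 30 min at room temperature. Data normalized to 6.5 mM cAMP as agonist control.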
EPAC2 antag: antagonists of human EPAC2 | EPAC2 GEF exchange of Rap1B-BODIPY-GDP, fluorescence | Potency, µM (series often up to 114 µM), without a hit: at the highest dose activity, negative = inhibition, actives largely listed as inhibitors | Q8WZA2 | 360,000 tested, 0.18% active; note: potency is the fitted concentration of half-maximal effect; % is set by controls: 0 for no effect and ±100 for the full control effect; nearly all actives have a fitted effect of over 45% in size
TRPML1 blocker: blocks the human TRPML1 channel; Q9GZU1; TRPML1-inducible cells, Ca2+ dye fluorescence, FDSS; hits give low values; inhibition of EC80 agonist-evoked calcium signal; activity change, negative = inhibition, % (test concentration not listed); 390,000 tested, 0.02% active; AID 624415; in the data active = activity change below about -50%; inconclusive = between about -30% and that limit;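 note: stimulus is agonist 54-4 at its EC80 concentration; % is set by controls: 0 for no effect and ±100 for the full control effect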
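TRPML1-DL cells, Tet-induced overnight (~16 h, 37 °C) at 1,500 cells/well, were loaded with Ca8 no-wash dye plus quencher for 45-90 min at room temperature. Compounds were pinned during FDSS kinetic reading; agonist 54-4 at EC80 (4 uM final) then added.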
The depositor's hits bear a star; u = inconclusive; x = no result shown. Unless noted, calls come from the whole dose curve; as a rule, active = well fitted curve in the direction sought with a large enough effect; inconclusive = small, poorly fitted or top-dose-only effect, or another doubt; inactive = no such curve, though single readings can be large; an effect the other way counts as inactive or inconclusive.

SMILES	EPAC1 agonist	TRPML1 ag	EPAC1 antagonist	EPAC2 agonist	EPAC2 antag	TRPML1 blocker
Oc1ccc(NCc2cccc(OCc3ccccc3)c2)cc1	-13%	3	32µM*	7%	u	2
COc1ccc(/C=C2\SC(=S)N(NS(=O)(=O)c3ccc(C)cc3)C2=O)c(OC)c1	-1%	2	u	-18%	-13%	-17
O=C(NCc1cc(C(F)(F)F)ccc1Cl)c1cccc2c1C(=O)c1ccc(N3CCC(N4CCCCC4)CC3)cc1S2(=O)=O	-12%	x	u	89µM*	u	x
O=C1/C(=C/c2cccs2)CCC/C1=C\c1cccs1	16%	12	-8%	7%	-3%	-13
O=C(O)C1Nc2ccccc2C2C=CCC12 (configuration not stated)	x	0	x	x	x	x
Cc1ccc(NS(=O)(=O)c2ccc(C(=O)N3CC(C)CC(C)C3)cc2)cc1 (configuration not stated)	100µM*	29	-12%	4%	-18%	7
Cc1ccc(-c2cc(C(=O)Nc3ccc4c(c3)OCCO4)c3ccccc3n2)cc1	8%	-1	-5%	7.9µM*	-14%	-2
O=C(Nc1nnc(-c2ccc(Cl)cc2)o1)c1nc2ccccc2s1	-20%	87*	-16%	2%	4%	-16
Cc1ccc(C(C)C)c(OCC(=O)NCC2(N3CCOCC3)CCCCC2)c1	x	76*	x	x	x	-20
CC(C)NC(=O)COC(=O)c1ccccc1OCC(=O)Nc1ccc(Br)cc1	x	0	x	x	x	x
Cc1ccc(-n2nc(C)c(Sc3ccccc3[N+](=O)[O-])c2N)cc1	7%	0	-2%	16%	0%	2
COc1cc2nc(Cl)nc(NC(C)C)c2cc1OC	x	-1	x	x	x	x
Oc1ccc(NCc2cccs2)cc1	12%	-1	56µM*	7%	5%	5
CCOCCCNc1nc2c(C)cccn2c(=O)c1/C=C1\SC(=S)N(CC(C)C)C1=O	9%	10	1%	112µM*	-2%	-8
CC(C)(C)n1ncc2c(=O)n(Cc3cc(Cl)ccc3Cl)cnc21	x	2	x	x	x	25
O=C1/C(=C\c2cc(Cl)c(O)c(Cl)c2)SC(=S)N1Cc1ccccc1	-8%	109*	270%	u	92%	-11
CCN(CC)c1ccc(/C=C2/C(=O)c3ccc(C(=O)O)cc3C2=O)cc1	6%	65*	u	9%	u	-19
CCOC(=O)c1[nH]c(C)c(C(=O)NC)c1C	-3%	0	1%	3%	0%	15
CC(C)CC(c1nnnn1Cc1cccs1)N1CCN(c2nc3ccccc3s2)CC1 (configuration not stated)	5%	74*	-13%	1%	-8%	-11
O=C(NCc1ccc(OC(F)(F)F)cc1)c1cccc2c1C(=O)c1ccc(N3CCCC3)cc1S2(=O)=O	8%	0	-9%	100µM*	79µM*	-6
COc1ccc(OC)c(/C=C2\SC(=S)N(NS(=O)(=O)c3ccc(C)cc3)C2=O)c1	9%	5	56µM*	9%	u	-7
COc1cc(S(=O)(=O)Nc2ccccc2C)ccc1Cl	-1%	0	10%	6%	28µM*	8
CC(C)O/C(=N\S(=O)(=O)c1ccc(Cl)cc1)c1ccccc1	-1%	0	2%	4%	u	3
COc1ccc(CN2[C@@H](CC(=O)O)c3ccc(/C=C/C(=O)O)cc3S2(=O)=O)cc1	x	0	x	x	x	x
CC1=NOC(=O)/C1=C\c1ccc(-c2cc(Cl)ccc2Cl)o1	3%	1	-12%	1%	79µM*	15
Cc1ccc(-c2csc(Nc3ccc(C(=O)O)cc3)[n+]2Cc2ccccc2)cc1	6%	0	-17%	6%	-10%	0
CC(C)(C)OC(=O)N1CCC(c2c(C(=O)N3CCN(C4CCCCC4)CC3)cnn2-c2ccccc2)CC1	-13%	0	-2%	-3%	0%	7
CN(C(=O)COC(=O)c1ccccc1OCC(=O)Nc1ccc(Br)cc1)c1ccccc1	x	3	x	x	x	x
Cc1cc(Nc2ccccc2)n(-c2nc3ccccc3[nH]2)n1	8%	0	-10%	6.3µM*	8%	-11

Screening results from PubChem.
